Assay outcomes: PubChem, National Center for Advancing Translational Sciences (NCATS)
Compounds with a hit are over-represented: about 11% of the library has one in this group of screens.
RORgamma inh: inhibitors of mouse ROR gamma transcriptional activity | P51450 | Drosophila S2 Gal4-RORgamma UAS-luciferase reporter, 20 h | Potency, µM (top dose mostly 53.6 µM), without a hit: top-dose activity change, negative = inhibition, most hits filed as inhibitors | 310,000 tested, 5.4% active | AID 2551; note: potency is the fitted concentration of half-maximal effect; % is set by controls: 0 for no effect and ±100 for the full control effect; nearly all actives have a fitted effect of over 60% in size
Target sequence (P51450 whole entry, looked up, the tested form may be a part): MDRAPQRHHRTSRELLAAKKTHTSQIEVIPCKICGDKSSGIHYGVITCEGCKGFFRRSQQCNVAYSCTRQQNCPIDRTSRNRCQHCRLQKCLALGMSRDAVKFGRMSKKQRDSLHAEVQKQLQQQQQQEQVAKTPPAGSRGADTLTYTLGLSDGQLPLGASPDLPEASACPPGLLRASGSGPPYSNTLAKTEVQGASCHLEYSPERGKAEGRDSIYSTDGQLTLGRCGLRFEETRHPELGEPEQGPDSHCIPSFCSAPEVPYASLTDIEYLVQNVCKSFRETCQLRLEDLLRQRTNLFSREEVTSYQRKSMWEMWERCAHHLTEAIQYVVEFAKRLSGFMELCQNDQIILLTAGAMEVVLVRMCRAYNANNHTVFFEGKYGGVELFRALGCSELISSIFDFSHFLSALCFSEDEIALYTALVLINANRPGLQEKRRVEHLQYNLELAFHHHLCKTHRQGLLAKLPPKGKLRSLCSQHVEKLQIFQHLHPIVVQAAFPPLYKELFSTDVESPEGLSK
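ROR gamma transcriptional activity was tracked as Gal4-UAS luciferase output in stably transfected Drosophila Schneider cells, with compound added 1 hr before 700 uM copper sulfate induction and a 20 hr ambient-temperature incubation.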
IL-1B inflam inh: blocks inflammasome-driven IL-1 beta release; activity change, % at 57.5 µM; 360,000 tested, 4.7% active; THP-1 LPS/ATP IL-1B secretion, AlphaLISA, 16 h; active compounds read low; in the data active = activity change below about -50%; inconclusive = mostly about -30% to -49%; note: % is set by controls: 0 for no effect and ±100 for the full control effect
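THP-1 cells pretreated 1 hr with compounds (up to 57.5 uM final), then stimulated with LPS (250 ng/mL final) plus ATP (1.25 mM final); secreted IL-1B measured by AlphaLISA after 16 hr, decreased signal indicating inhibition.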
MCF10A rerep: DNA re-replication induction in MCF 10a cells. AID 624296. 350,000 tested, 2.9% active. Potency, µM (titrated, usually from 46.1 µM), inactives show at the highest dose activity, positive = re-replication, most hits filed as activators. MCF 10A DNA re-replication, Hoechst nuclear intensity, 48 h; note: potency is the fitted concentration of half-maximal effect; % of control where 0% means no effect; nearly all actives have a fitted effect of over 50% in size
SW480 rereplic: induces DNA re-replication in SW480 colon adenocarcinoma cells; SW480 DNA re-replication, Hoechst DNA content imaging, 48 h; Potency, µM (series often up to 46.1 µM), for the others: top-dose re-replication activation, actives largely listed as activators; 340,000 tested, 1.8% active; note: potency is the fitted concentration of half-maximal effect; % of control where 0% means no effect; nearly all actives have a fitted effect of over 55% in size
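Image-based DNA-content assay: after two days of treatment, nuclei were labelled with the DNA dye Hoechst and imaged, and hits were compounds raising the count of nuclei showing high fluorescence intensity.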
VP16 counter: Gal4-VP16 reporter inhibition counter-screen. AID 2546. 310,000 tested, 3.5% active. Potency, µM (top dose mostly 53.6 µM), without a hit: at the top dose activity, negative = inhibition, usual class: inhibitors. Drosophila S2 Gal4-VP16 UAS-luciferase, luminescence, 20 h;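 note: Gal4-VP16 expression switched on by copper sulfate through the metallothionein promoter; potency is the fitted concentration of half-maximal effect; % is set by controls: 0 for no effect and ±100 for the full control effect; nearly all actives have a fitted effect of over 50% in size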
* = called active by the depositor; ! = not confirmed by another sample; [ ] = dose if it differs, or a comment. Unless noted, calls come from the whole dose curve; as a rule, active = well fitted curve in the direction sought with a large enough effect; inconclusive = small, poorly fitted or top-dose-only effect, or another doubt; inactive = no such curve, though single readings can be large; an effect the other way counts as inactive or inconclusive.

How did COc1cccc(/C=N/NC(=O)CNC(=O)c2cccnc2)c1O do in these assays?
RORgamma inh: 17.8µM*; IL-1B inflam inh: 127.5; MCF10A rerep: inconclusive; SW480 rereplic: inconclusive; VP16 counter: -23.8%

How did Cn1c(-c2csc(-c3cccc(C(F)(F)F)c3)n2)n[nH]c1=S do in these assays?
RORgamma inh: 4.47µM*; IL-1B inflam inh: 0.5; MCF10A rerep: 2.2%; SW480 rereplic: -2.0%; VP16 counter: 0.4%

How did COCCN(C(=O)CCC(=O)Nc1ccccn1)C(C(=O)NCCC(C)C)c1ccc(F)cc1 (stereo not given) do in these assays?
RORgamma inh: 13.2%; IL-1B inflam inh: 4.5; MCF10A rerep: 5.7%; SW480 rereplic: -15.7%; VP16 counter: -0.9%

What do the screens show for `COc1ccc(C2CC(=O)c3cc(OC)ccc3O2)cc1` (stereo not given)?
IL-1B inflam inh: -25.5; MCF10A rerep: inconclusive; SW480 rereplic: 2.9%

How did CCCCNC(=S)NNC(=O)CCn1nc(C)c(Br)c1C do in these assays?
RORgamma inh: 0.631µM*; IL-1B inflam inh: 6.8; MCF10A rerep: 6.1%; SW480 rereplic: 8.2µM*; VP16 counter: 2.82µM*

How did Cc1cc(C)nc(NC(=NCCc2c[nH]c3ccccc23)NC(=O)C(C)(C)C)n1 do in these assays?
RORgamma inh: 7.08µM*; IL-1B inflam inh: -0.6; MCF10A rerep: 14.2%; SW480 rereplic: inconclusive; VP16 counter: inconclusive

How did CCOC(=O)/C(C#N)=C/c1c[nH]c2ccccc12 do in these assays?
RORgamma inh: -0.3%; IL-1B inflam inh: 4.4; MCF10A rerep: 27.6%; SW480 rereplic: inconclusive; VP16 counter: inconclusive

How did CC12CCC(C(=O)N/N=C/c3ccc(O)cc3O)(OC1=O)C2(C)C (stereo not given) do in these assays?
RORgamma inh: inconclusive; IL-1B inflam inh: 161.2; MCF10A rerep: 4.8%; SW480 rereplic: 4.61µM*; VP16 counter: -5.2%

How did CC(=O)c1ccc2c(c1)CC1(C2)Cc2cc3c(cc2C1)C(=O)CC3 (stereo not given) do in these assays?
IL-1B inflam inh: 13.8; MCF10A rerep: 4.11µM*; SW480 rereplic: 7.31µM*

How did O=C(/C=C\c1ccccc1)c1ccccc1O do in these assays?
RORgamma inh: 17.2%[10 µM]; VP16 counter: 26.3%[10 µM]

What do the screens show for `CC1(C(=O)NS(=O)(=O)c2ccccc2C(F)(F)F)CCN1C(=O)CCc1ccccc1` (stereo not given)?
IL-1B inflam inh: -54.0*

What do the screens show for `COc1ccc(Oc2ncc3nc(-c4cccs4)c(=O)n(Cc4cccc(OC)c4)c3n2)cc1`?
RORgamma inh: 0.5%; VP16 counter: -6.9%

How did CCc1cccc2sc(N(CCCN3CCOCC3)C(=O)CS(=O)(=O)c3ccccc3)nc12 do in these assays?
IL-1B inflam inh: -14.2; MCF10A rerep: 1.9%; SW480 rereplic: 0.2%

How did COC(=O)[C@]12CCCCC=C1N(Cc1ccccc1)C(=O)[C@H](CC(=O)N1CCCCC1)C2 do in these assays?
IL-1B inflam inh: -2.0

Results for CC1=NNC(=O)/C1=C\c1cn(-c2ccccc2)nc1-c1ccc(Cl)cc1 ?
RORgamma inh: 5.01µM*; IL-1B inflam inh: -118.6*; MCF10A rerep: 3.66µM*; SW480 rereplic: 11.6µM*; VP16 counter: 3.16µM*

Results for CCN1CCN(c2ccc(S(=O)(=O)N3CCCCC3)cc2NC(=O)Cc2ccccc2)CC1 ?
IL-1B inflam inh: -11.7; MCF10A rerep: 2.8%; SW480 rereplic: -2.3%

How did Nc1nn(-c2ccccc2)c(N)c1N=Nc1ccccc1F do in these assays?
RORgamma inh: -36.0%; IL-1B inflam inh: -54.5*; MCF10A rerep: 8.2µM*; SW480 rereplic: 10.3µM*; VP16 counter: -18.8%

What do the screens show for `O=C(Cl)c1c(Cl)cccc1Cl`?
RORgamma inh: 0.2%; VP16 counter: 4.1%

How did CNS(=O)(=O)c1cccc(C(=O)OCC(=O)NC(C)CCc2ccccc2)c1 (stereo not given) do in these assays?
RORgamma inh: 19.4%; IL-1B inflam inh: 15.4; MCF10A rerep: 4.3%; SW480 rereplic: -9.4%; VP16 counter: 4.6%

How did CN(C)S(=O)(=O)c1ccc(C(=O)Nc2nnc(SCC(=O)NCC3CCCO3)s2)cc1 (stereo not given) do in these assays?
RORgamma inh: 0.1%; IL-1B inflam inh: 19.4; MCF10A rerep: 4.1%; SW480 rereplic: -13.1%; VP16 counter: 1.3%

How did Cc1cc(=O)[nH]c(NCc2ccccc2)n1 do in these assays?
RORgamma inh: 1.9%; IL-1B inflam inh: 27.5; MCF10A rerep: -0.6%; SW480 rereplic: -10.5%; VP16 counter: -12.8%

How did CCOc1ccc(Cc2nccc3cc(OCC)c(OCC)cc23)cc1OCC do in these assays?
RORgamma inh: -1.2%; MCF10A rerep: 0.7%[20.6 µM]; SW480 rereplic: -1.5%[20.6 µM]; VP16 counter: 15.8µM*!

How did FC(F)(F)c1nnc(-c2ccccc2)nc1Sc1ccc(Cl)cc1 do in these assays?
RORgamma inh: 6.31µM*; IL-1B inflam inh: -97.8*; MCF10A rerep: 5.8µM*; SW480 rereplic: inconclusive; VP16 counter: inconclusive

How did O=C(O)CC(c1ccccc1)c1ccc2c(c1)OCO2 (stereo not given) do in these assays?
IL-1B inflam inh: 0.7

Results for c1ccc(-c2nc(N3CCCCCC3)nc(-n3ccnc3)n2)cc1 ?
RORgamma inh: inconclusive; IL-1B inflam inh: -2.8; MCF10A rerep: 28.6%; SW480 rereplic: -1.3%[9.22 µM]; VP16 counter: 0.0%

How did Cc1cccc(NS(=O)(=O)c2cccc(C(=O)NCC3(N4CCCCC4)CCCCC3)c2)c1 do in these assays?
IL-1B inflam inh: -64.5*; MCF10A rerep: 9.7%; SW480 rereplic: 12.0%

Results for CC(=O)Nc1ccc(N=c2cc([N+](=O)[O-])cc(Cl)n2O)cc1 ?
RORgamma inh: inconclusive; IL-1B inflam inh: -53.2*; MCF10A rerep: inconclusive; SW480 rereplic: 23.1µM*; VP16 counter: inconclusive

Results for CC(=O)NCc1ccc(C(=O)CCl)cc1 ?
RORgamma inh: inconclusive; IL-1B inflam inh: -101.6*; MCF10A rerep: inconclusive; SW480 rereplic: inconclusive; VP16 counter: inconclusive
